Several values for one entry are separate records, joined by “and”; a condition that tells them apart may be missing. Identical values can stand only once. This is part of a sample that, as a whole, favours compounds with a hit. Of some 83,000 tested, about 20% had one in any assay.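 The endpoint reported here, percent growth, reads 100 for growth as untreated, 0 for no net growth and -100 for all cells dead.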 Activity calls are given as the source filed them. The calls were made as follows: active = growth percent below 10; inactive = the rest.
What was measured:
Assay in all cases: NCI-60 one-dose screen, 48 h (100 = growth as untreated, 0 = no growth, -100 = all killed)
NCI-H23 lung = test system: NCI-H23 lung
NCI-H226 lung = test system: NCI-H226 lung
NCI-H322M lung = test system: NCI-H322M lung
HOP-62 NSCLC = test system: HOP-62 NSCLC
NCI-H460 lung = test system: NCI-H460 lung
HOP-92 NSCLC = test system: HOP-92 NSCLC
NCI-H522 lung = test system: NCI-H522 lung
A549/ATCC NSCLC = test system: A549/ATCC NSCLC
786-0 renal = test system: 786-0 renal
COLO 205 colon = test system: COLO 205 colon

Q: What does the source list for `COC(=O)c1nc(=S)[nH]c(C(=O)OC)c1C(=O)c1ccc2ccccc2c1`?
A: growth (NCI-H23 lung; 10 µM unless noted): 97.9% (inactive); growth (NCI-H226 lung; 10 µM unless noted): 86.9% (inactive); growth (NCI-H322M lung; 10 µM unless noted): 97.7% (inactive); growth (HOP-62 NSCLC; 10 µM unless noted): 106% (inactive); growth (NCI-H460 lung; 10 µM unless noted): 111% (inactive); growth (HOP-92 NSCLC; 10 µM unless noted): 101% (inactive); growth (NCI-H522 lung; 10 µM unless noted): 102% (inactive); growth (A549/ATCC NSCLC; 10 µM unless noted): 120% (inactive); growth (786-0 renal; 10 µM unless noted): 114% (inactive); growth (COLO 205 colon; 10 µM unless noted): 96.8% (inactive)

Q: For `COc1ccc(N=N/N=c2\sc3cc(OC)ccc3n2C)cc1`, which growth (NCI-H23 lung; 10 µM unless noted) is on record?
A: 79.6% (inactive)

Q: What about the growth (NCI-H226 lung; 10 µM unless noted) of the same molecule?
A: 81.8% (inactive)

Q: And the growth (NCI-H322M lung; 10 µM unless noted)?
A: 83.9% (inactive)

Q: And the growth (HOP-62 NSCLC; 10 µM unless noted)?
A: 86.4% (inactive)

Q: And the growth (NCI-H460 lung; 10 µM unless noted)?
A: 94.9% (inactive)

Q: And the growth (HOP-92 NSCLC; 10 µM unless noted)?
A: 71.2% (inactive)

Q: And the growth (NCI-H522 lung; 10 µM unless noted)?
A: 73.8% (inactive)

Q: What about the growth (A549/ATCC NSCLC; 10 µM unless noted) of the same molecule?
A: 69.8% (inactive)

Q: And the growth (786-0 renal; 10 µM unless noted)?
A: 105% (inactive)

Q: And the growth (COLO 205 colon; 10 µM unless noted)?
A: 92.2% (inactive)

Q: For `Oc1ccc(/C=N/NC(=S)Nc2ccccc2)nc1`, which growth (NCI-H23 lung; 10 µM unless noted) is on record?
A: 14.9% (inactive)

Q: And the growth (NCI-H226 lung; 10 µM unless noted)?
A: 5.69% (active)

Q: What about the growth (NCI-H322M lung; 10 µM unless noted) of the same molecule?
A: 21.2% (inactive)

Q: And the growth (HOP-62 NSCLC; 10 µM unless noted)?
A: 12.2% (inactive)

Q: What about the growth (NCI-H460 lung; 10 µM unless noted) of the same molecule?
A: 2.79% (active)

Q: And the growth (HOP-92 NSCLC; 10 µM unless noted)?
A: -0.553% (active)

Q: What about the growth (NCI-H522 lung; 10 µM unless noted) of the same molecule?
A: -14.2% (active)

Q: And the growth (A549/ATCC NSCLC; 10 µM unless noted)?
A: 11.5% (inactive)

Q: And the growth (786-0 renal; 10 µM unless noted)?
A: -21% (active)

Q: And the growth (COLO 205 colon; 10 µM unless noted)?
A: 24.4% (inactive)

Q: How did the growth (NCI-H23 lung; 10 µM unless noted) turn out when `COc1ccc2nc3cc(Cl)ccc3c(NCCNc3c4ccc(Cl)cc4nc4ccc(OC)cc34)c2c1` was run?
A: -73% (active)

Q: What about the growth (NCI-H226 lung; 10 µM unless noted) of the same molecule?
A: -54.7% (active)

Q: And the growth (NCI-H322M lung; 10 µM unless noted)?
A: -86.6% (active)

Q: And the growth (HOP-62 NSCLC; 10 µM unless noted)?
A: -80.4% (active)

Q: What about the growth (NCI-H460 lung; 10 µM unless noted) of the same molecule?
A: -68.7% (active)

Q: What about the growth (HOP-92 NSCLC; 10 µM unless noted) of the same molecule?
A: -72.7% (active)

Q: What about the growth (NCI-H522 lung; 10 µM unless noted) of the same molecule?
A: -90.7% (active)

Q: What about the growth (A549/ATCC NSCLC; 10 µM unless noted) of the same molecule?
A: -74.5% (active)

Q: What about the growth (786-0 renal; 10 µM unless noted) of the same molecule?
A: -88% (active)

Q: And the growth (COLO 205 colon; 10 µM unless noted)?
A: -74.9% (active)

Q: Which results are given for `O=C(O)c1c(Cl)c(Cl)c(Cl)c(Cl)c1-c1c2cc(I)c(=O)c(I)c-2oc2c(I)c(O)c(I)cc12`?
A: growth (NCI-H23 lung; 10 µM): 103% (inactive) and 91.8% (inactive) and 101% (inactive); growth (NCI-H23 lung; 100 µM): -60% (active); growth (NCI-H226 lung; 10 µM): 113% (inactive) and 99.1% (inactive) and 94.4% (inactive); growth (NCI-H226 lung; 100 µM): 25.9% (inactive); growth (NCI-H322M lung; 10 µM): 108% (inactive) and 109% (inactive) and 78.1% (inactive); growth (NCI-H322M lung; 100 µM): 36.3% (inactive); growth (HOP-62 NSCLC; 10 µM): 108% (inactive) and 104% (inactive) and 125% (inactive); growth (HOP-62 NSCLC; 100 µM): -66.5% (active); growth (NCI-H460 lung; 10 µM): 102% (inactive) and 115% (inactive) and 98.1% (inactive); growth (NCI-H460 lung; 100 µM): 98.8% (inactive); growth (HOP-92 NSCLC; 10 µM): 125% (inactive) and 43.3% (inactive) and -9.83% (active); growth (HOP-92 NSCLC; 100 µM): -22.3% (active); growth (NCI-H522 lung; 10 µM): 107% (inactive) and 97.2% (inactive) and 57% (inactive); growth (NCI-H522 lung; 100 µM): -61% (active); growth (A549/ATCC NSCLC; 10 µM): 103% (inactive) and 106% (inactive) and 96.4% (inactive); growth (A549/ATCC NSCLC; 100 µM): 25.2% (inactive); growth (786-0 renal; 10 µM): 109% (inactive) and 115% (inactive) and 112% (inactive); growth (786-0 renal; 100 µM): 8.48% (active); growth (COLO 205 colon; 10 µM): 121% (inactive) and 108% (inactive) and 119% (inactive); growth (COLO 205 colon; 100 µM): -59.9% (active)

Q: `C[n+]1c(/C=C/c2ccc([N+](=O)[O-])cc2)ccc2ccccc21` was tested. Which growth (NCI-H23 lung; 10 µM unless noted) did it give?
A: 90.4% (inactive)

Q: What about the growth (NCI-H226 lung; 10 µM unless noted) of the same molecule?
A: 87.9% (inactive)

Q: And the growth (NCI-H322M lung; 10 µM unless noted)?
A: 111% (inactive)

Q: And the growth (HOP-62 NSCLC; 10 µM unless noted)?
A: 97.4% (inactive)

Q: And the growth (NCI-H460 lung; 10 µM unless noted)?
A: 106% (inactive)

Q: What about the growth (HOP-92 NSCLC; 10 µM unless noted) of the same molecule?
A: 110% (inactive)

Q: And the growth (NCI-H522 lung; 10 µM unless noted)?
A: 102% (inactive)

Q: And the growth (A549/ATCC NSCLC; 10 µM unless noted)?
A: 75.7% (inactive)

Q: What about the growth (786-0 renal; 10 µM unless noted) of the same molecule?
A: 111% (inactive)

Q: What about the growth (COLO 205 colon; 10 µM unless noted) of the same molecule?
A: 101% (inactive)

Q: `Cc1ccnc(NC(c2ccccc2)c2ccc3cccnc3c2O)c1` (stereo not given) was tested. Which growth (NCI-H23 lung; 10 µM unless noted) did it give?
A: 47.8% (inactive)

Q: What about the growth (NCI-H226 lung; 10 µM unless noted) of the same molecule?
A: 57.8% (inactive)

Q: And the growth (NCI-H322M lung; 10 µM unless noted)?
A: 38.4% (inactive)

Q: And the growth (HOP-62 NSCLC; 10 µM unless noted)?
A: 54.1% (inactive)

Q: And the growth (NCI-H460 lung; 10 µM unless noted)?
A: 5.96% (active)

Q: And the growth (HOP-92 NSCLC; 10 µM unless noted)?
A: 67.8% (inactive)

Q: What about the growth (NCI-H522 lung; 10 µM unless noted) of the same molecule?
A: 7.12% (active)

Q: And the growth (A549/ATCC NSCLC; 10 µM unless noted)?
A: 39% (inactive)

Q: What about the growth (786-0 renal; 10 µM unless noted) of the same molecule?
A: 34.1% (inactive)

Q: What about the growth (COLO 205 colon; 10 µM unless noted) of the same molecule?
A: 36.8% (inactive)

Q: With `CCCCCCCCCCCCCCCCOP(=O)([O-])OCC[N+](C)(C)C` as the molecule, how does the growth (NCI-H23 lung; 10 µM unless noted) read?
A: 73.6% (inactive)

Q: What about the growth (NCI-H226 lung; 10 µM unless noted) of the same molecule?
A: 31.5% (inactive)

Q: What about the growth (NCI-H322M lung; 10 µM unless noted) of the same molecule?
A: 81.8% (inactive)

Q: And the growth (HOP-62 NSCLC; 10 µM unless noted)?
A: 19.5% (inactive)

Q: What about the growth (NCI-H460 lung; 10 µM unless noted) of the same molecule?
A: 3.97% (active)

Q: And the growth (HOP-92 NSCLC; 10 µM unless noted)?
A: -24.8% (active)

Q: And the growth (NCI-H522 lung; 10 µM unless noted)?
A: -55.1% (active)

Q: What about the growth (A549/ATCC NSCLC; 10 µM unless noted) of the same molecule?
A: 31.8% (inactive)

Q: And the growth (786-0 renal; 10 µM unless noted)?
A: 48.6% (inactive)

Q: And the growth (COLO 205 colon; 10 µM unless noted)?
A: 10.6% (inactive)

Q: How did the growth (NCI-H23 lung; 10 µM unless noted) turn out when `O=C1C2=C(Nc3cc([N+](=O)[O-])ccc3N2)OC1c1c2ccccc2cc2ccccc12` (stereo not given) was run?
A: 51.7% (inactive)

Q: And the growth (NCI-H226 lung; 10 µM unless noted)?
A: 82.9% (inactive)

Q: And the growth (NCI-H322M lung; 10 µM unless noted)?
A: 71.8% (inactive)

Q: And the growth (HOP-62 NSCLC; 10 µM unless noted)?
A: 88% (inactive)

Q: What about the growth (NCI-H460 lung; 10 µM unless noted) of the same molecule?
A: 46% (inactive)

Q: What about the growth (HOP-92 NSCLC; 10 µM unless noted) of the same molecule?
A: 44.1% (inactive)

Q: And the growth (NCI-H522 lung; 10 µM unless noted)?
A: 24% (inactive)

Q: What about the growth (A549/ATCC NSCLC; 10 µM unless noted) of the same molecule?
A: 71.1% (inactive)

Q: And the growth (786-0 renal; 10 µM unless noted)?
A: 48.3% (inactive)

Q: And the growth (COLO 205 colon; 10 µM unless noted)?
A: 118% (inactive)

Q: Which results are given for `Nc1nc(N)c2nc(CNc3ccc(C(=O)NC(CCC(=O)O)C(=O)O)cc3)cnc2n1` (stereo not given)?
A: growth (NCI-H23 lung; 10 µM unless noted): 24.8% (inactive) and 22.4% (inactive); growth (NCI-H226 lung; 10 µM unless noted): 60.5% (inactive) and 52% (inactive); growth (NCI-H322M lung; 10 µM unless noted): 51.2% (inactive) and 50.8% (inactive); growth (HOP-62 NSCLC; 10 µM unless noted): 39.1% (inactive) and 11.7% (inactive); growth (NCI-H460 lung; 10 µM unless noted): 15.2% (inactive) and 12.2% (inactive); growth (HOP-92 NSCLC; 10 µM unless noted): 69.9% (inactive) and 43.7% (inactive); growth (NCI-H522 lung; 10 µM unless noted): 35% (inactive) and 38.7% (inactive); growth (A549/ATCC NSCLC; 10 µM unless noted): 28.7% (inactive) and 36.9% (inactive); growth (786-0 renal; 10 µM unless noted): 13.9% (inactive) and 8.47% (active); growth (COLO 205 colon; 10 µM unless noted): 56.1% (inactive) and 32.8% (inactive)

Source: PubChem BioAssay (NCI)
